# E coli growth-1 – counter-screen for AddAB inhibitors: E. coli growth inhibition; AID 449728; actives 0.27% (n = 330,000); inhibition, % at 11.9 µM; E. coli V3065 growth, OD600 absorbance, 18 h;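 active = inhibition above the campaign's mean inhibition across all tested compounds plus 3 SD, cut at about 9.9% in these data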;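 also: uninfected addAB+ strain grown without phage in ampicillin broth; 0% = DMSO wells and 100% = ciprofloxacin 0.95 µg/ml wells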
# AddAB inh – less growth of phage-infected E. coli with AddAB; actives 0.29% (n = 330,000); E. coli expressing H. pylori AddAB, absorbance growth; inhibition, % at 11.9 µM; AID 435030; in the data active = inhibition above about 12%;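 also: 0% = vehicle wells of infected cells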
# Tat export inh – inhibitors of E. coli Tat protein transport | E. coli MC4100 TorA-mCherry Tat export, fluorescence | inhibition, % at 10 µM | actives 0.036% (n = 340,000);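 active = mean replicate inhibition at least 50% and at least half of replicates individually reaching 50%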;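 also: exported cargo escapes ClpAP degradation while cytoplasmic cargo is degraded and loses fluorescence; 0% = median of neutral control wells and 100% = median of NaSCN control wells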
# phage Ecoli inh – E. coli growth loss with phage present. growth absorbance. inhibition, % at 11.9 µM. actives 0.26% (n = 360,000). AID 651602; in the data active = inhibition above about 11%
# E coli growth-2 – inhibitors of Escherichia coli growth; AID 1053175; OD600 absorbance (no concentration beside the values); OD600, 23 h; hits give low values; actives 0.21% (n = 330,000);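 active = OD600 absorbance below the run mean of sample wells minus 3.6 SD, in any replicate, cut at about 0.56 in these data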
# AddAB confirm – growth loss of T4-infected E. coli expressing H. pylori AddAB, confirmed; shares compounds with AddAB inh; E. coli V3065 expressing H. pylori AddAB, T4 phage, OD; T4 phage with gene 2 nonsense mutations; inhibition, % at 11.9 µM; actives 64% (n = 880);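 active = mean inhibition above a set limit taken from the earlier primary screen, cut at about 13% in these data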;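 also: higher means less bacterial growth since AddAB block lets phage replicate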
# RecBCD counter – reduces growth of phage-infected RecBCD+ E. coli, AddAB inhibitor counter-screen | shares compounds with AddAB inh | actives 73% (n = 880) | inhibition, % at 11.9 µM | E. coli V66 + mutant T4 phage, OD growth | AID 488955;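 active = mean inhibition above the mean of solvent-only control wells plus 3 SD, cut at about 4% in these data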;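 also: optical density read after an 18 h incubation at 37 °C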
# bact viab count – counter-screen: bacterial growth inhibition; shares compounds with AddAB inh; bacterial viability, absorbance (AddAB counterscreen); inhibition, % at 11.9 µM; actives 35% (n = 880); AID 488956; in the data active = inhibition above about 25%
# RecBCD conf – growth loss of phage-infected V66 E. coli, RecBCD confirmation screen. shares compounds with phage Ecoli inh. E. coli V66 + T4 2- phage, growth OD. inhibition, % at 11.9 µM. actives 45% (n = 890). AID 651982;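 active = mean inhibition over triplicates exceeding the hit threshold derived in the original primary screen, cut at about 11% in these data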
# Ecoli viability – counter-screen for RecBCD inhibitors: inhibitors of bacterial viability; actives 29% (n = 890); E. coli viability, absorbance (OD) growth; inhibition, % at 11.9 µM; shares compounds with phage Ecoli inh; in the data active = inhibition above about 20%;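 also: E. coli strain V66 grown with compound alone and no phage infection; 0% = bacteria with DMSO vehicle only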
# AddAB counter – growth loss of phage-infected AddAB E. coli, RecBCD counter-screen; shares compounds with phage Ecoli inh; E. coli expressing H. pylori AddAB + T4 phage, OD growth; gene 2 mutant T4, recBCD-deleted host; inhibition, % at 11.9 µM; actives 45% (n = 890);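 active = mean inhibition above the solvent-only control wells' mean plus 3 SD, cut at about 22% in these data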;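 also: higher means less bacterial growth from phage killing when AddAB is blocked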
# An asterisk follows results filed as active; . = no result given; ! = repeats disagree. Only some compounds are listed: those with a hit (about 0.5% of all), similar ones and a draw of the others.
SMILES,E coli growth-1,AddAB inh,Tat export inh,phage Ecoli inh,E coli growth-2,RecBCD conf,Ecoli viability,AddAB counter,others
Cc1nc2c(=O)n(C)c(=O)nc-2n(C)n1,42*,41*,-16,42*,0.049*,43*,48*,61*,AddAB confirm=48*;RecBCD counter=39*;bact viab count=42*
COC(=O)C1=C(c2ccc(F)cc2OCc2ccccc2)CC2CCC1N2C(=O)NCC1CC1 (stereo not drawn),.,.,.,.,0.67,.,.,.,
CCOC(=O)[C@]12Cc3cc(Cl)ccc3[C@H]1N(C1CCCCC1)C(=O)c1cc(OC)ccc12,.,.,.,11*,.,5,4,-4,
C[C@@H]1O[C@@H](O[C@H]2C[C@@H](O)[C@]3(CO)[C@H]4[C@H](O)C[C@]5(C)[C@@H](C6COC(=O)C6)CC[C@]5(O)[C@@H]4CC[C@]3(O)C2)[C@H](O)[C@H](O)[C@H]1O (stereo partly drawn),96*,98*,11,3,.,.,.,.,AddAB confirm=-3;RecBCD counter=-2;bact viab count=-4
Oc1c(Cl)c(Cl)c(Cl)c(Cl)c1Cl,11*,13*,-1,12*,0.47,.,.,.,AddAB confirm=10;RecBCD counter=17*;bact viab count=10
CCc1nnc(NS(=O)(=O)c2ccc(N=Cc3c(O)n(-c4ccc(Cl)cc4)c(=O)[nH]c3=O)cc2)s1,8,9,-8,12*,0.61,4,2,20,
C[C@@]12NC(Cc3ccccc31)c1ccccc12,.,.,.,.,0.69,.,.,.,
CN(C)[C@@H]1C(=O)C(C(N)=O)=C(O)[C@@]2(O)C(=O)C3=C(O)c4c(O)ccc(Cl)c4[C@@](C)(O)[C@H]3C[C@@H]12,81*,79*,163*,91*,.,97*,102*,100*,AddAB confirm=99*;RecBCD counter=95*;bact viab count=99*
C=C(CO)CC1CC(O)[C@]2(C)OC3CC4OC5C[C@]6(C)O[C@]7(C)CCC8OC9C[C@]%10(C)OC%11C(C)=CC(=O)OC%11CC%10OC9CC(C)C8OC7CC6O[C@]5(C)CC=CC4OC3CC2O1 (stereo partly drawn),.,.,.,.,0.71,.,.,.,
CCCNC(=O)N1C2CCC1C(C(=O)OC)=C(c1cccc(Cl)c1)C2 (stereo not drawn),.,.,.,.,0.69,.,.,.,
COc1cc2c(cc1OC)C1C(=O)c3ccc4c(c3OC1CO2)CC(C(C)(C)O)O4 (stereo not drawn),.,.,.,.,0.68,.,.,.,
CC(N)C(=O)NC1C2C(=C(O)CC(O)C2O)C(=O)OC1(C)C(Cl)Cl (stereo not drawn),.,.,82*,99*,.,104*,106*,97*,
CC(=O)OC1CC[C@@]2(C)C(=CCC3C2CC[C@]2(C)C(=O)CCC32)C1 (stereo partly drawn),.,.,.,.,0.67,.,.,.,
C[n+]1ccc(-c2cc[n+](C)cc2)cc1,10*,12,-5,22*,0.66,13*!,13,21*,
COc1cc(CNCCc2ccc3c(c2)OCO3)ccc1O,2,5,-12,5,0.66,.,.,.,

# Screens from PubChem BioAssay.
